The record followed here is PubChem BioAssay AID2061319 (National Center for Advancing Translational Sciences (NCATS), 2025).

Inconclusive results are not listed. Active and inactive are the calls of the source. Calls come from the whole dose curve; as a rule, active = well fitted inhibition curve with a large enough effect; inconclusive = small, poorly fitted or top-dose-only effect; inactive = flat fitted curve, though single readings scatter. Square brackets hold non-standard residues; d marks the D form. Peptide text beside a SMILES is read from it. * marks the point of attachment. Dolaproine = CO[C@@H]([C@@H]1CCCN1)[C@@H](C)C(=O)O; Dil = CC[C@H](C)[C@H](NC)[C@@H](CC(=O)O)OC; X1 = C[C@@H](N*)[C@@H](O)c1ccccc1; NMeV = CN[C@H](C(=O)O)C(C)C

This assay is described as follows: Identification of antibody-drug conjugate (ADC) payloads which are substrates of ATP-binding cassette drug efflux transporters: ABCG2-H460-MX20 cell line with Ko143. The following applies: H460-MX20 (ABCG2) + Ko143, CellTiter-Glo viability, 48 h; series mostly up to 28.7 µM. From the text:
Antibody-drug conjugates (ADCs) feature an antibody recognizing a specific protein joined to a potent toxic payload. Numerous antibody-drug conjugates have received FDA approval; however, clinical resistance arises. Resistance mechanisms include decreased expression or mutation of the antibody target, impaired payload release, or increased expression of ATP-binding cassette (ABC) efflux transporters associated with multidrug resistance. We therefore sought to characterize the interaction of ABC multidrug transporters with ADC payloads. We performed a high-throughput screen with 27 common ADC payloads using cells lines expressing ABC transporters P-glycoprotein (P-gp, encoded by ABCB1) or ABCG2 (encoded by ABCG2). Confirmatory assays were also performed using cells transfected to express P-gp, ABCG2, or MRP1 (encoded by ABCC1). Several commonly used ADC payloads were substrates of P-gp, including calicheamicin gamma1, monomethyl auristatin E, DM1, and DM4. All the pyrrolobenzodiazepines tested - SJG136, SGD-1882, SG2057, and SG3199 - were substrates of P-gp, ABCG2, and MRP1. […] These findings highlight the risk of transporter-mediated resistance with certain ADC payloads and underscore the importance of selecting payloads that evade ABC transporter recognition in future ADC development.
HEK-293 cells were transfected with empty vector (pcDNA) or vector containing the human ABCB1 (MDR-19), ABCG2 (R-5), or ABCC1 gene (MRP1) and were maintained in EMEM with 2 mg/mL G418 added to maintain transporter expression. The HeLa derivative KB-3-1 and the P-gp overexpressing KB-8-5-11 subline were maintained in DMEM; KB-8-5-11 additionally received 100 ng/mL colchicine. H460 parental cells were obtained from the Division of Cancer Treatment and Diagnosis Tumor Repository, National Cancer Institute at Frederick, MD and were cultured in RPMI. The ABCG2 expressing subline H460 MX20 was generated by selecting H460 cells in 20 nM mitoxantrone. Media in all cases was supplemented with 10% FBS and 1% penicillin-streptomycin. We explored 27 common ADC payloads, in two orthogonal, paired cell line sets-a drug selected and transfected set for each transporter--to identify substrates of the ABC transporters P-gp and ABCG2. Compounds were sourced from Levena Biopharma (San Diego, CA), Selleck Chem (Houston, TX), ChemieTek (Indianapolis, IN), or Microsource Discovery Systems (Gaylordsville, CT). Screening was performed as previously described. Briefly, cells were plated at a density of 500 cells/well in 1536 well plates with compounds added using a 1536-head pin tool (Kalypsys, San Diego CA). Cells were incubated with cytotoxic drugs and processed with CellTiter Glo reagent (Promega, Madison, WI) to determine viability after 48 hours. P-gp substrates were identified by comparing compound activity between paired sets of low-expressing (sensitive) and over-expressing (resistant) cell lines.
For orientation: In ATP-based viability assays light output follows the ATP content of the culture.
On to `COc1cc2cc(C(=O)N3C[C@@H](CCl)c4c3cc(O)c3ccccc43)[nH]c2c(OC)c1OC`, for which the Potency was 1.9 nM (active).

As for `CC[C@H](C)[C@@H]([C@@H](CC(=O)N1CCC[C@H]1[C@H](OC)[C@@H](C)C(=O)N[C@H](C)[C@@H](O)c1ccccc1)OC)N(C)C(=O)[C@@H](NC(=O)[C@@H](NC)C(C)C)C(C)C` (H-[NMeV]V[Dil][Dolaproine]-X1), the Potency result was “inactive”.

With `CC[C@@]1(O)C(=O)OCc2c1cc1n(c2=O)Cc2cc3ccccc3nc2-1`, the Potency was 238 nM (active).

As to `CC[C@H](C)[C@@H]([C@@H](CC(=O)N1CCC[C@H]1[C@H](OC)[C@@H](C)C(=O)N[C@H](C)[C@@H](O)c1ccccc1)OC)N(C)C(=O)[C@@H](NC(=O)[C@H](C(C)C)N(C)C)C(C)C`, the Potency was 6710 nM (active).

On to `COc1cccc2c1C(=O)c1c(O)c3c(c(O)c1C2=O)C[C@@](O)(C(=O)CO)CC3OC1CC(N2CCOC(OC)C2)C(O)C(C)O1` (stereo partly drawn), for which the Potency is 9.5 nM (active).

With `CC[C@H](C)[C@@H]1NC(=O)CNC(=O)[C@H]2Cc3c([nH]c4cc(O)ccc34)S(=O)C[C@H](NC(=O)CNC1=O)C(=O)N[C@@H](CC(N)=O)C(=O)N1C[C@H](O)C[C@H]1C(=O)N[C@@H]([C@@H](C)[C@@H](O)CO)C(=O)N2` (stereo partly drawn), the Potency was 533 nM (active).

In the case of `CC[C@H](C)[C@H](NC(=O)[C@H]1CCCCN1C)C(=O)N(C)[C@H](C[C@@H](OC(C)=O)c1nc(C(=O)N[C@@H](Cc2ccccc2)C[C@H](C)C(=O)O)cs1)C(C)C`, the Potency entry is “inactive”.

With `CC[C@H](C)[C@H](NC(=O)[C@H]1CCCCN1C)C(=O)N(C)[C@H](C[C@@H](OC(C)=O)c1nc(C(=O)O)cs1)C(C)C`, the Potency entry was “inactive”.
